Experimental data from PubChem BioAssay AID743289 (Broad Institute, 2014).
This is one part of the list. Unmarked numbers belong to inactive results.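 How the source made its calls: active means compounds lowering fluorescence whose fitted half-maximal concentration is no more than twice their top tested dose; inconclusive means flat fit with 30 to 70% inhibition, or poor fit; inactive means the rest.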

Each compound was assayed against Caspase-1 (Homo sapiens) (UniProt P29466) (assay: caspase-1 enzyme inhibition, selectivity check – biochemical, Z-YVAD-R110 fluorescence, cherry-pick, set 2, selectivity assay for caspase-6 inhibitor project, dose response (AID 743289)). Settings: purified caspase-1, Z-YVAD-R110 cleavage fluorescence; series mostly up to 35 µM; activity change, negative = inhibition: at the top concentration.
Sequence of Caspase-1 (Homo sapiens) (P29466 whole entry, looked up): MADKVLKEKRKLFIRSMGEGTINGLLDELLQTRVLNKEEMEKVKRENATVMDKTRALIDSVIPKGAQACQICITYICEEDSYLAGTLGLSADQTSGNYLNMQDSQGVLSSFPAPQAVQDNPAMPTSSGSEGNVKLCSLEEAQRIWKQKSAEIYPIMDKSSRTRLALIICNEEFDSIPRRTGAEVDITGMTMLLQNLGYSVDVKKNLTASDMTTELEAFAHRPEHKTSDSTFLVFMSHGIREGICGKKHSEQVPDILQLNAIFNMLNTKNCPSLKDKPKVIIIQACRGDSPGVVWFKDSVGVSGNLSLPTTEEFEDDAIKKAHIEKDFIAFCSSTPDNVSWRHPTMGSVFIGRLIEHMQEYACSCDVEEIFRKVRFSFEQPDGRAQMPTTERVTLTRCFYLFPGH

Structure (SMILES)	activity change, negative = inhibition
CNS(=O)(=O)c1cccc(C(=O)OCC(=O)N2c3ccccc3NC(=O)C2(C)C)c1	-1%
Cc1c(CCC(=O)O)c(=O)oc2c(C)c(OCc3ccccc3Cl)ccc12	20.6%
CCN(CC)CCCC(C)n1c2nc(=O)[nH]c(=O)c-2nc2cc(Cl)ccc21 (stereo not given)	-0.661%
COc1cc(NC(=O)COC(=O)c2ccc([N+](=O)[O-])s2)cc(OC)c1OC	-2.52%
O=c1ccc2c(-c3ccccc3S(=O)(=O)O)c3ccc(O)c(O)c3oc-2c1O	-6.4%
